In the library only some 3.5% were active in any assay of this set; here they are far more common.
Anthrax LF prot – anthrax lethal factor protease inhibition. inhibition, % at 10 µM. P15917. multiplex microsphere protease cleavage assay, LF. actives 0.12% (n = 360,000). AID 588501
BoNT-F LC inh – BoNT F light chain protease inhibition | inhibition, % at 10 µM | Multiplex microsphere protease cleavage assay, flow cytometry | actives 0.22% (n = 360,000) | AID 588497; in the data active = inhibition above about 35%, passing the limit was not always enough; inconclusive = no clear call, values can overlap the other calls
SARS 3CLpro inh – SARS-CoV 3CLpro protease inhibition | actives 0.14% (n = 290,000) | inhibition, % at 6 µM | recombinant SARS-CoV 3CLpro, quenched FRET peptide cleavage | AID 1706 | P0C6X7; in the data active = inhibition above about 12%
BoNT A protease – BoNT A light chain protease inhibition; multiplex microsphere protease substrate cleavage, flow cytometry; inhibition, % at 10 µM; actives 0.17% (n = 360,000); AID 588499
Autofluor counter – flagged as autofluorescent in microsphere protease counterscreen; compound autofluorescence counterscreen, microsphere flow cytometry; active compounds read high; fluorescence intensity (no concentration beside the values); actives 3.1% (n = 360,000); in the data active = fluorescence intensity above about 16000; inconclusive = no clear call, values can overlap the other calls
A number is an active result; - = inactive; ? = inconclusive; . = not tested or not shown. Cut-off read from the data, not from the text of the source, unless noted: active = inhibition above about 30%; inconclusive = no clear call, values can overlap the other calls; inactive = below that.

SMILES	Anthrax LF prot	BoNT-F LC inh	SARS 3CLpro inh	BoNT A protease	Autofluor counter
Oc1ccc(CN2CCc3ccccc3C2)c2cccnc12	-	-	-	-	16689
COc1ccc(-n2c(=O)cc(N3CCOCC3)[nH]c2=O)cc1	-	-	-	-	19939
CC1CCCCC1NCC(=O)Nc1ccccc1-c1ccccc1 (centres undefined)	-	-	-	-	-
O=C(Oc1c(CN2CCOCC2)cc(Cl)c2cccnc12)c1ccc(F)cc1	-	-	-	-	22240
O=C(Cn1nc(C(F)(F)F)c2c1CCC2)N1CCN(c2ccccc2)CC1	-	-	-	-	23434
CCOc1cc(C(=O)Nc2cccc3ncccc23)cc(OCC)c1OCC	-	-	-	-	20303
O=C(/C=C/c1ccc2c(c1)OCO2)Nc1nc2ccccc2s1	-	-	-	-	-
CCOc1ccc(N(CC(=O)Nc2ccc(OC)cc2)S(=O)(=O)c2c(C)noc2C)cc1	-	-	-	-	-
CCOc1cc(S(=O)(=O)n2cc(-c3ccc(F)cc3)c(N)n2)cc(OCC)c1OCC	-	-	-	-	-
Cc1ccc(CNC(=O)Nc2cccc(C)c2)cc1	-	-	-	-	-
Cc1nn(C(=O)Cn2ccc([N+](=O)[O-])n2)c(C)c1Cl	-	-	-	-	-

Screens: PubChem BioAssay, several laboratories
